In PubChem BioAssay:
Several values for one entry are separate records, joined by “and”; a condition that tells them apart may be missing. Identical values can stand only once. Activity calls are given as the source filed them.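 The calls were made as follows: active = at least 20% inhibition of 6-phosphogluconate dehydrogenase activity; inactive = the rest.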 Where a SMILES comes first, the peptide text is derived from it.

Target: 6-phosphogluconate dehydrogenase, decarboxylating (Homo sapiens) (UniProt P52209)
Experiment: inhibition of human phosphogluconate dehydrogenase – biochemical, recombinant enzyme, NADPH absorbance, primary screen (AID 1159550)
Conditions: recombinant 6PGD, NADPH absorbance 341 nm; at 10 µM; hits give high values

Sequence of 6-phosphogluconate dehydrogenase, decarboxylating (Homo sapiens) (P52209 whole entry, looked up): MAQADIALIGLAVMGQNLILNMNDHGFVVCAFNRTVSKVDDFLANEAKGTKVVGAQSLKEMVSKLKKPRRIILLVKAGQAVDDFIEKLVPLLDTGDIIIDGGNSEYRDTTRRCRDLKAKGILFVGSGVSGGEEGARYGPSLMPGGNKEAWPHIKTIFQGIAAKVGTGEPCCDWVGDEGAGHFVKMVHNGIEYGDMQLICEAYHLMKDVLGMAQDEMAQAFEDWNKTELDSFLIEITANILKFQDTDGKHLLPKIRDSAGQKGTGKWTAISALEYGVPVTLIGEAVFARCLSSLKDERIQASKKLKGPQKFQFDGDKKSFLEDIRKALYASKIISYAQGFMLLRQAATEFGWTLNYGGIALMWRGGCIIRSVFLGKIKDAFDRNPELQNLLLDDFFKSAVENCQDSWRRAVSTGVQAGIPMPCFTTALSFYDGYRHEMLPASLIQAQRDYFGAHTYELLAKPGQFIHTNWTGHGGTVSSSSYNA

inhibition, inactive:
COC(=O)C(O)[C@H]1C(C)(C)[C@@H](OC(C)=O)[C@@H]2CC3=C4CC(=O)O[C@@H](c5ccoc5)[C@]4(C)CCC3[C@@]1(C)C2=O (some centres undefined) 12.8%, C=C1CCC(=O)C(C)CCC2C1CC2(C)C (centres undefined) 14.7%, C/C=C(/C)C(=O)O[C@H]1Cc2c(ccc3ccc(=O)oc23)OC1(C)C 9.34%, CC(=O)OCC(=O)[C@@]1(O)CC[C@H]2[C@@H]3CC[C@@H]4C[C@H](OC(C)=O)CC[C@]4(C)[C@H]3C(=O)C[C@@]21C 4.42%, CC1(C)C(=O)[C@H]2C[C@]3(O)C4=CC(=O)O[C@@H](c5ccoc5)[C@@]4(C)CCC3[C@](C)(C2=O)[C@H]1CC(=O)O (some centres undefined) -7.25%, COc1c(C(C)C)oc2cc3oc(=O)ccc3cc12 2.98%, O=C(O)Cc1cc(I)c(Oc2cc(I)c(O)c(I)c2)c(I)c1 -3.72%, CCCCC(CC)COC(=O)COc1cc(Cl)c(Cl)cc1Cl (centres undefined) 4.06%, CC(=O)Oc1ccc(-c2cc(=O)c3c(OC(C)=O)cc(OC(C)=O)cc3o2)cc1 -7.11%, CC(=O)c1cc2c(cc1O)OC(C)(C)C=C2 16.8%, COc1cc(O)c2c(=O)c(-c3ccccc3)coc2c1 -1.53%, CCC[C@H]1CC2=C(C[C@@H](CC)CC3=C1C(=O)OC3=O)C(=O)OC2=O -4.81%, Cc1cc(=O)c2c(O)c3c(cc2o1)OC(C)(C)CC3 3.81%, C#CC1(O)CCC2C3CCc4cc(O)ccc4C3CCC21C (centres undefined) 14.4%, CC(=O)OC1CC2C(C)(C)C(=O)C=CC2(C)C2CCC3(C)C(c4ccoc4)OC(=O)C4OC43C12C (centres undefined) -18.7%, CC1=CCCC(C)=CCC(C)(C)C=CC1 -0.753%, CC(C)CCC[C@@H](C)[C@H]1CC[C@H]2[C@@H]3CC[C@H]4CC(=O)CC[C@]4(C)[C@H]3CC[C@]12C -4.87% and 3.54%, O=C(O)C=CC=Cc1ccccc1 8.52%, CC12CCC3c4ccc(O)cc4CCC3C1CCC2OC(=O)CCC1CCCC1 (centres undefined) -3.96%, CC(=O)O[C@H]1CC[C@]2(C)C(C[C@H](OC(C)=O)[C@]3(C)C4=CC(=O)O[C@H](c5ccoc5)[C@@]4(C)CCC23)C1(C)C (some centres undefined) -15.5%, CC(C)CC(NC(=O)CN)C(=O)NC(Cc1ccccc1)C(=O)O (stereo not drawn) (H-Gly-Leu-Phe-OH; configuration not given here) 6.11%, CC(C)(O)[C@@H]1Cc2cc3ccc(=O)oc3cc2O1 -0.979%, C=C[C@@H](C1=CC(=O)C(OC)=CC1=O)c1ccccc1 -0.743%, CC(C)=CCC[C@](C)(O)C1CC=C(C)CC1 (some centres undefined) 1.33%, CO[C@H]1/C=C/O[C@@]2(C)Oc3c(C)c(O)c4c(O)c(c(/C=N/N5CCN(C)CC5)c(O)c4c3C2=O)NC(=O)/C(C)=C/C=C/[C@H](C)[C@H](O)[C@@H](C)[C@@H](O)[C@@H](C)[C@H](OC(C)=O)[C@@H]1C 18.2%, NCCCC[C@H](N)C(=O)N[C@@H](Cc1ccccc1)C(=O)N[C@@H](Cc1ccc(O)cc1)C(=O)O (H-Lys-Phe-Tyr-OH) 6.75%, COc1cc2c(cc1-c1coc3c4c(c(OC)cc3c1=O)OC(C)(C)C=C4)OCO2 8.44%, COc1ccccc1/C=C/C(=O)O 11.5%, COC(=O)C[C@H]1C(C)(C)[C@H](O)[C@@H]2CC3=C4CC(O)O[C@@H](c5ccoc5)[C@@]4(C)CCC3[C@]1(C)C2=O (some centres undefined) -7.8%, CC(C)CCC[C@@H](C)[C@H]1CC[C@H]2[C@@H]3CC[C@@H]4C[C@H](O)CC[C@]4(C)[C@H]3CC[C@]12C -3.72%, C=C(C)C1Cc2c(ccc(C(=O)O)c2O)O1 (centres undefined) -0.806%, CC(=O)O[C@@H]1CC2C(C)(C)C=CC(=O)[C@]2(C)C2CC[C@@]3(C)[C@H](c4ccoc4)OC(=O)C4OC43[C@@]21C (some centres undefined) -6.87%, C=C1C(CCl)(CCl)C2(Cl)C(Cl)C(Cl)C1(Cl)C2(Cl)Cl (centres undefined) -11.7%, CC1(C)CCC2(C(=O)O)CCC3(C)C(=CCC4C5(C)CCC(O)C(C)(C)C5CCC43C)C2C1 (centres undefined) 0.817%
